Assay outcomes as filed in PubChem.
In the library only some 8.1% were active in any assay of this set; here they are far more common.
RORg inh: ROR gamma (mouse) transcription inhibition; Potency, µM (top dose mostly 53.6 µM), hits mostly inhibitors; Drosophila S2 Gal4-RORgamma UAS-luciferase reporter, 20 h; P51450; 310,000 compounds, 5.4% hits; further: nearly all actives have a fitted effect of over 60% in size
Target sequence (P51450 whole entry, looked up, the tested form may be a part): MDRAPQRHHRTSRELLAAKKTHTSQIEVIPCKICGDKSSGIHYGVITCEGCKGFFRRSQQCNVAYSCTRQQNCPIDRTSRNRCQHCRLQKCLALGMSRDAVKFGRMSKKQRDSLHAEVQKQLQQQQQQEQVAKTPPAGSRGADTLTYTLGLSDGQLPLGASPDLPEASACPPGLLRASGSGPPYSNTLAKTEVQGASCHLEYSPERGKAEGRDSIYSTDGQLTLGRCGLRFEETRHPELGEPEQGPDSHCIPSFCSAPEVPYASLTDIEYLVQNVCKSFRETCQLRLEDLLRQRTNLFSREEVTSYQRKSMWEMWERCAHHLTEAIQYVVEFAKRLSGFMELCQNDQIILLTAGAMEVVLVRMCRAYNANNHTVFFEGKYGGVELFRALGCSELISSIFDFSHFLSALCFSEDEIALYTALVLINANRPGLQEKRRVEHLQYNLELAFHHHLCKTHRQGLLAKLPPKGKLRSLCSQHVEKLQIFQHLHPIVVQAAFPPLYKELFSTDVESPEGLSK
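In this cell-based reporter format, copper sulfate (700 uM final) drives Gal4–ROR gamma fusion expression from a metallothionein promoter in Drosophila Schneider cells; compounds preincubated 1 hr, reporter read after 20 hr at ambient temperature.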
ClpP mod: qHTS Assay for Activators of ClpP; 340,000 compounds, 1.9% hits; ATP-dependent Clp protease proteolytic subunit (Bacillus subtilis (strain 168)), P80244; purified B. subtilis ClpP, FRET peptide cleavage, 20 min; Potency, µM (series often up to 57.5 µM); AID 651965, 2013; active means well fitted falling curve with a large enough effect; inconclusive means small, poorly fitted or top-dose-only effect; inactive means no such curve, though single readings can be large or run the other way; further: the source files actives as falling curves though it sought activators and does not explain the sign; nearly all actives have a fitted effect of over 65% in size
Target sequence (P80244 whole entry, looked up): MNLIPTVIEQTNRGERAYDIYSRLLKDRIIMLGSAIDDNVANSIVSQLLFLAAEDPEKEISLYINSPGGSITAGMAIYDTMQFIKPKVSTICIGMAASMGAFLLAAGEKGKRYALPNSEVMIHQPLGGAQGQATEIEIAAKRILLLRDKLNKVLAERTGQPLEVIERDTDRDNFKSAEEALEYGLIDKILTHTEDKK
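ClpP 10 microg/mL final, pH 8 Tris/KCl buffer with BSA, glycerol, Tween-20; compound pinned in; FRET-FV substrate; RT 20 min; Ex320/Em430; ΔFRET vs ADEP 5.8 microM, DMSO, no enzyme.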
VP16 counter: Gal4-VP16 reporter inhibition counter-screen; AID 2546; Potency, µM (doses to about 53.6 µM), hits mostly inhibitors; 310,000 compounds, 3.5% hits; Drosophila S2 Gal4-VP16 UAS-luciferase, luminescence, 20 h;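 further: Gal4-VP16 expression switched on by copper sulfate through the metallothionein promoter; nearly all actives have a fitted effect of over 50% in size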
Sfp inh: Sfp phosphopantetheinyl transferase inhibition; Biochemical Sfp PPTase activity, qHTS; Potency, µM, most hits filed as inhibitors; 310,000 compounds, 3.5% hits; AID 1490;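 further: the enzyme is Sfp with the accession as filed and its product quenches rhodamine fluorescence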
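Sfp 15 nM + cpd, 15 min RT; start w/ rhodamine-CoA 5 uM, BHQ-2-YbbR 12.5 uM (final); 50 mM Hepes pH 7.6, 10 mM MgCl2, 0.01% NP-40, 0.01% BSA; read 525/598 nm at 0 and 30 min.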
Epigenetic derep: epigenetic control regulation, reporter derepression. murine LDR cells, GFP reporter derepression, 30 h. 280,000 compounds, 0.2% hits. Potency, µM (doses to about 53.9 µM), most hits filed as activators; further: nearly all actives have a fitted effect of over 60% in size
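Readout is the number of GFP-expressing murine LDR cells, counted by cytometry following washing. Cells were treated with compound for 30 h at 37 C; the stably integrated CMV-GFP locus is normally silent.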
PINK1 modulator: changes PINK1 expression; PINK1 immunofluorescence, high-content cytometry, 24 h; Potency, µM (doses to about 76.6 µM), usual class: activators; 410,000 compounds, 0.2% hits; active means well fitted activation curve with a large enough effect; inconclusive means small, poorly fitted or top-dose-only effect; cell line not stated here; further: nearly all actives have a fitted effect of over 65% in size
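Cells are seeded, rested 12 hours, then given compound at five concentrations or DMSO for 24 hours. After fixation, blocking and antibody staining, PINK1 amount and mitochondrial localization are scored; CCCP serves as control.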
Numbers stand for hits; 0 = inactive; ? = inconclusive; - = not tested or not shown; ! = not confirmed by another sample; [ ] = another dose, or the depositor's remark. Unless noted, the call rests on the fitted dose curve; in most records, active means well fitted curve in the direction sought with a large enough effect; inconclusive means small, poorly fitted or top-dose-only effect, or another doubt; inactive means no such curve, though single readings can be large; an effect the other way counts as inactive or inconclusive.

SMILES | RORg inh | ClpP mod | VP16 counter | Sfp inh | Epigenetic derep | PINK1 modulator
COCC(=O)Nc1cc(C(=O)NC2CCc3ccccc32)c2c(c1)nc(-c1ccncc1)n2C (stereo unspecified) | - | - | - | - | - | 0
COc1ccc2c(c1)O[C@H](c1ccc3c(c1)OCO3)[C@@H](OC(=O)NS(=O)(=O)c1ccc(F)cc1)C2=O | 0 | - | 0 | 0 | 0 | -
CCc1ccc(C(=O)CSC2=C(C#N)C(c3ccco3)C(C(C)=O)=C(C)N2)cc1 (stereo unspecified) | 6.31µM | 0 | ? | 56.2µM | 0 | 0
Cc1cc(NC(=O)Nc2ccc3c(ccn3C)c2)sn1 | ? | 0 | 0 | 79µM | 0 | 0
CCn1c(CN(C)c2ccccc2)nc2ccccc21 | 10µM | 0 | 22µM | 0 | - | 0
FC(F)(F)c1cc(-c2ccccc2)nc(-n2cc(Cl)cn2)n1 | 0 | 0 | 0 | 0 | 0 | 0
Cc1cc(N2CCN(c3cccc(C)c3C)CC2)n2nc(C)c(-c3ccc(Cl)cc3)c2n1 | - | ? | - | - | 0 | 0
CCOC(=O)c1cc2c(=O)n3ccccc3nc2n(CC2CCCO2)c1=NC(=O)c1ccc(OC)cc1OC (stereo unspecified) | - | 0 | - | - | 0 | 0
O=C1CCC[C@@H](C(C(=O)OCc2ccccc2)C(=O)OCc2ccccc2)C1 | 0[10 µM] | - | 0[10 µM] | 0 | 0[10.1 µM] | -
Nc1ccc(N2CCCCC2)c(S(=O)(=O)Nc2ccc(Cl)cc2)c1 | 0 | 0 | 0 | 0 | 0 | 0
CCCCC1(CC(=O)OC)C(=O)N(c2ccccc2)N(c2ccccc2)C1=O | 0 | 28µM | 0 | 0 | 0 | 0
CCCNC(=O)C(=O)N/N=C/c1cccs1 | 0 | 0 | 0 | 0 | 0 | 0
CCCC(=O)N1c2ncnn2C2(CCCCC2)[C@@H]2CCCC[C@@H]21 | - | 0 | - | - | 0 | 0
O=[N+]([O-])c1ccc(-c2ccc(/C=N/Nc3nc(N4CCCCC4)nc(N4CCCCC4)n3)o2)cc1 | 0 | - | 0 | 0 | ? | ?
O=C(c1ccc2c3n(nc2c1)-c1ccc(Cl)cc1CO3)N1CCCCC1 | 0 | 0 | 0 | 56.2µM | ? | 0
COc1ccc(CNc2cc(-c3ccccc3OC)ncn2)c(OC)c1 | 0 | - | 0 | 89µM | - | 0
Cn1cccc1/C=N/n1c(-c2ccc(Cl)cc2)n[nH]c1=S | 2.51µM | 0 | ? | 0 | 0 | 0
Cc1cc(C)c2nc(NNC(=O)c3cc(-c4cccs4)nc4ccccc34)sc2c1 | 1.8µM | 0 | 10µM | 0 | 0 | 0
S=C1NC[C@H](c2ccccc2)N1CCCCC1CCCCC1 | 0.45µM | 0 | 3.2µM | 0 | 0 | 0
O=C(NC(=S)N1CCc2ccccc21)C1CCC1 | 2.8µM | 0 | ? | 0 | 0 | 0
Cc1nc2ccc(S(=O)(=O)N(C)CC(=O)Nc3ccc(C(C)C)cc3)cc2s1 | - | 0 | - | - | 0 | 0
COCCOC(=O)c1c(NC(=O)CNCc2ccco2)sc(C(N)=O)c1C | 0 | - | 0 | 0 | 0 | 0
O=C(NC(=S)Nc1ccc(Br)cn1)c1cccnc1 | 0 | - | 0 | 0 | 0 | 0
O=C(Nc1ccncc1)c1cc(-c2ccccn2)nc2ccccc12 | 0 | - | 0 | 0 | 0 | 0
CC(=O)NCC(=O)NCC1Cc2cc(C)cc(-c3ccccn3)c2O1 (stereo unspecified) | - | - | - | - | - | 0
SMILES | RORg inh | ClpP mod | VP16 counter | Sfp inh | Epigenetic derep | PINK1 modulator
O=C(CCc1ccccc1)Nc1nnc(-c2ccc3c(c2)OCCO3)o1 | 6.3µM | 0 | ? | 0 | 0 | 0
Cc1ccc(Cc2nc3ccccc3nc2SCC(=O)NCCc2ccccc2)cc1 | - | 0 | - | - | 0 | 0
COCCCNC(=S)N/N=C/c1ccc(O)cc1O | 0 | - | 0 | 0 | 0 | 0
C=CCNCCOc1ccc(C(C)(C)c2ccccc2)cc1 | 0 | 0 | 0 | ? | 0 | 0
O=C(Oc1ccc(=O)n(-c2ccccc2)n1)c1ccc(F)cc1 | 0 | 0 | 0 | 0 | 0 | 0
CC(=O)c1ccc(NC(=O)C2CCN(c3nnc(C)c4c(C)n(-c5ccccc5)nc34)CC2)cc1 | - | ? | - | - | ? | 0
COc1ccc(/C=N/NC(=O)c2cccc([N+](=O)[O-])c2)cc1OC(=O)c1ccc(C)cc1 | 5µM | 0 | ? | 0 | 0 | 0
CCNC(=S)N/N=C/c1ccco1 | 2.2µM | 0 | 3.2µM | ? | 0 | 0
COc1ccc(NC(=S)N(Cc2ccccn2)Cc2ccccc2Cl)cc1 | 5.62µM | - | 0[10 µM] | 0 | 0 | 0
O=C(CN1C(=O)/C(=C2\SC(=S)N(CCS(=O)(=O)O)C2=O)c2ccccc21)Nc1cccc(Br)c1 | 0 | - | 0 | 56.2µM | - | 0
O=C(COC(=O)c1cccs1)Nc1nc(-c2ccccc2)cs1 | 0 | 32µM | 0 | 0 | 0 | 0
CC(C)(CS)C(=O)N1CCC[C@H]1C(=O)O | 0 | - | 0 | 22µM | 0 | -
NC(=S)N/N=C/c1ccc(-c2ccc(Cl)c(Cl)c2)o1 | 2.5µM | ? | 2µM | 45µM | 0 | 0
O=C(N/N=C/c1cccs1)c1cc(-c2ccncc2)nc2ccccc12 | 5µM | 0 | 7.1µM | 0 | 0 | 0
O=C(NC(=S)NCc1ccc(Cl)cc1)c1ccco1 | - | 0 | - | - | - | 0
Cc1ccc(N(CC(=O)Nc2ccc(Br)c(C)c2)S(=O)(=O)c2cccs2)cc1 | - | 0 | - | - | 0 | 0
CCN(CC)c1ccc(/C=N/Nc2nc(C)cc(C)n2)cc1 | 1µM | - | 13µM | 0 | 0 | 0
Cc1cc(C)c2c(=O)n(CC(=O)N3CCC(N4CCCCC4)CC3)sc2n1 | ? | ? | ? | 8.91µM | 0 | 0
Cc1ccc(O)c(NC(=S)NC(=O)c2ccc(-c3ccc(Cl)cc3)o2)c1 | - | 0 | - | - | - | 0
CC(=O)Nc1ncc(Cc2cc(Cl)ccc2Cl)s1 | ? | 0 | 0 | 0 | 0 | 0
CCCCn1cc2c(c1-c1cccc(C)c1)c(=O)n(C)c(=O)n2C | ? | 0 | 0 | ? | 0 | 0
CC(C)C(=O)NC(=S)Nc1ccc(CN2CCOCC2)cc1 | ? | 0 | 0 | 0 | 0 | 0
CCOC(=O)c1cccc(NC(=O)CC(c2cc(OC)c(OC)c(OC)c2)N2Cc3ccccc3C2=O)c1 (stereo unspecified) | - | 0 | - | - | 0 | 0
Cc1cc(NS(=O)(=O)c2ccc(NC(=O)/C=C/c3ccc(C)o3)cc2)nc(C)n1 | 0 | 0 | 0 | 3.5µM | 0 | 0
